An excerpt weighted towards active compounds, which were near 15% of everything screened.
TDP1 cell noCPT – qHTS for Inhibitors of human tyrosyl-DNA phosphodiesterase 1 (TDP1): qHTS in cells in absence of CPT; DT40 Tdp1-/- hTDP1 cells, no CPT, ATP luminescence, 48 h; Potency, µM (top dose mostly 46.2 µM), actives largely listed as inhibitors; 420,000 compounds, 15% hits; further: nearly all actives have a fitted effect of over 55% in size
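Compound effects on proliferation are scored in DT40 Tdp1-/-;hTDP1 cells in the absence of CPT. ATP levels (CellTiter-Glo luminescence) are recorded after a ≥48 hr, 37 °C incubation.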
ELG1 repair inh – inhibitors of ELG1-dependent DNA repair in HEK293T cells. HEK293T ELG1-luciferase reporter, luminescence, 16 h; DNA damage induced by 5-fluorouridine. Potency, µM (highest dose often 46.1 µM), usual class: inhibitors. 330,000 compounds, 2.3% hits. AID 504467; further: nearly all actives have a fitted effect of over 55% in size
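In this reporter screen, reduction of luminescence relative to DMSO vehicle indicated activity. Compounds and 5-fluorouridine were added together to 2,000 cells per well, incubated for 16 hr at 37 °C, then developed with ONE-Glo.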
VP16 counter – counter-screen for ROR gamma inhibitors: Gal4-VP16 reporter; Drosophila S2 Gal4-VP16 UAS-luciferase, luminescence, 20 h; Potency, µM (top dose mostly 53.6 µM), most hits filed as inhibitors; 310,000 compounds, 3.5% hits;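 further: Gal4-VP16 expression switched on by copper sulfate through the metallothionein promoter; nearly all actives have a fitted effect of over 50% in size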
TDP1 cell CPT – growth inhibition of DT40 Tdp1-/-;hTDP1 cells with camptothecin (screen for TDP1 inhibitors) | chicken DT40 Tdp1-/-;hTDP1 cells + 20 nM CPT, ATP luminescence, 48 h | Potency, µM (highest dose often 46.2 µM), most hits filed as inhibitors | 420,000 compounds, 12% hits | AID 686979; further: nearly all actives have a fitted effect of over 55% in size
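Cell growth measured by CellTiter-Glo luminescence after a minimum 48 h, 37 C compound exposure with 20 nM CPT in Tdp1-knockout DT40 cells stably expressing hTDP1, seeded 400/well; qHTS titration format.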
RORg inh – inhibitors of mouse ROR gamma transcriptional activity. 310,000 compounds, 5.4% hits. Drosophila S2 Gal4-RORgamma UAS-luciferase reporter, 20 h. Potency, µM (top dose mostly 53.6 µM), hits mostly inhibitors. AID 2551; further: nearly all actives have a fitted effect of over 60% in size
Target sequence (P51450 whole entry, looked up, the tested form may be a part): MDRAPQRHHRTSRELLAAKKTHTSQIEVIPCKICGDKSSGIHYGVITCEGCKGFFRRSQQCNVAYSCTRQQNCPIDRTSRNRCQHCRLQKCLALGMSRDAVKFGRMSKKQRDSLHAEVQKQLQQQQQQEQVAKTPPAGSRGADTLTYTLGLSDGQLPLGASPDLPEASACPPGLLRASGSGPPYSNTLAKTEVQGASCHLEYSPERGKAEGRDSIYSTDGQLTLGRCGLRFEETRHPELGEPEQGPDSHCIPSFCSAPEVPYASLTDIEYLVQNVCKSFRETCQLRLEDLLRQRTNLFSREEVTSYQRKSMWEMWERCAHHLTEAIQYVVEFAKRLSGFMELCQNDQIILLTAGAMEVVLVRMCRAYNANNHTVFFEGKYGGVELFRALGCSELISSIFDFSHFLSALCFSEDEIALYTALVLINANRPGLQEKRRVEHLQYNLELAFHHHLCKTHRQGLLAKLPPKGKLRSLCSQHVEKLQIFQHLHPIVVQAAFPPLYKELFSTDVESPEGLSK
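Luminescence from a UAS-regulated Photinus luciferase reporter in stably transfected Drosophila Schneider cells is measured; decreased signal marks ROR gamma inhibition. Fusion expression is induced by 700 uM copper sulfate for 20 hr.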
12-LOX inh – blocks human arachidonate 12S-lipoxygenase | P18054 | purified 12hLO, xylenol orange hydroperoxide absorbance | Potency, µM (highest dose often 108 µM), hits mostly inhibitors | 580,000 compounds, 1.1% hits
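Hydroperoxide product was detected by ferrous iron/xylenol orange as the 573 to 405 nm absorbance ratio. Arachidonic acid at 40 uM (final) was turned over for 30 min at room temperature by 150 nM human 12hLO, pH 7.0 Hepes buffer, after 15 min compound preincubation.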
A number is an active result; . = inactive; ? = inconclusive; / = not tested or not shown; [ ] = remark or other dose. The call rests on the fitted dose curve; in most records, active means well fitted curve in the direction sought with a large enough effect; inconclusive means small, poorly fitted or top-dose-only effect, or another doubt; inactive means no such curve, though single readings can be large; an effect the other way counts as inactive or inconclusive.

SMILES	TDP1 cell noCPT	ELG1 repair inh	VP16 counter	TDP1 cell CPT	RORg inh	12-LOX inh
O=C1c2ccccc2[C@@H]2C[C@@H](O)[C@H](Nc3cccc(C(F)(F)F)c3)CCN12	?	.	/	23µM	/	.
CC1C(=O)N(Cc2cn(CCC3OCCCO3)nn2)CCS(=O)(=O)N1Cc1ccc(-c2cccc(N(C)C)c2)cc1 (stereo not drawn)	?	/	/	?	/	.
O=c1c2cnn(-c3ccccc3)c2nc(-c2cccs2)n1-c1ccc(Br)cc1	0.58µM	.	.	?	.	.
NC(N)=NC(N)=Nc1ccccc1Br	/	/	/	/	/	.
Cc1cc(C)c(S(=O)(=O)NCc2ccc3c(c2)CCN3C(=O)c2ccccc2)c(C)c1	10µM	/	/	15µM	/	.
O=C(NCCN1CCOCC1)c1ccc2c(c1)N(Cc1ccc(F)cc1)C(=O)c1ccccc1S2(=O)=O	.	.	.	.	.	.
Cc1cc(=O)oc2cc(OCC(=O)N3CC(=O)Nc4ccccc43)c(Cl)cc12	.	.	/	.	/	.
COC(=O)Cc1c(OC)ccc2cc(Br)ccc12	/	/	/	/	/	.
CC(=O)c1c(C)nn(CC(=O)NC2CCCN(Cc3ccc(CC(C)C)cc3)C2)c1C (stereo not drawn)	?	.	.	21µM	.	.
N#C/C(=N\Nc1cccc(C(F)(F)F)c1)C(=O)c1ccsc1	5.8µM	?	?	5.2µM	?	?
C[S+](=O)([O-])N1CCC2(CCN(Cc3cccs3)c3ccccc3O2)CC1	/	/	/	/	/	.
Cc1ccccc1CN1C2=NCCN2c2ccccc21	?	.	.	?	?	?
CCOC(=O)N(C)c1c(CC)nc2c(OCc3ccc(OC(F)F)cc3)cccn12	15µM	/	/	?	/	.
Cc1cc(S(=O)(=O)N2CCCC2)ccc1OCC(=O)N1CCOCC1	.	.	/	.	.[0.365 µM]	.
O=S(=O)(c1ccc(F)c(F)c1)N1CCN(Cc2cccc3cccnc23)CC1	/	/	/	/	/	.
CC(C)c1ccccc1NC(=O)C(Cc1c[nH]c2ccccc12)NC(=O)OC(C)(C)C (stereo not drawn)	?	/	/	18µM	/	.
Cc1ccc(C(=O)Nc2cccc(-c3ccc(N4CCOCC4)nn3)c2)cc1C	?	?	/	?	/	.
Cc1ccc2nc(NCCO)nc(-c3ccccc3)c2c1	25.9µM	.	.	?	.	.
O=C(N/N=C\C=C\c1ccc(Br)cc1)c1ccc2c(c1)OCO2	.	.	4.5µM	?	13µM	.
c1ccc(Nc2nc(Nc3ccccc3)nc(-n3cccn3)n2)cc1	5µM	/	/	7.1µM	/	/
c1ccc2c(N3CCCCC3)ncnc2c1	20.6µM	?	.	?	.	.
CCOC(=O)c1cc(-c2ccncc2)nc2c1c(C)nn2C	18µM	?	.	?	.	.
COC(=O)[C@]12CCCCC=C1N(Cc1ccccc1)C(=O)[C@H](CC(=O)NCc1cccc(C(F)(F)F)c1)C2	?	/	/	?	/	.
O=C(Nc1ccccc1)N1CCOC(CN(C(=O)c2ccco2)C2CCCC2)C1 (stereo not drawn)	/	/	/	/	/	.
COc1cc(=O)n2c(c1C(=O)NCc1ccco1)CCN(Cc1ccc(F)cc1Cl)CC2	2.9µM	/	/	0.21µM	/	.
SMILES	TDP1 cell noCPT	ELG1 repair inh	VP16 counter	TDP1 cell CPT	RORg inh	12-LOX inh
Cc1cccc(OC(C)C(=O)Nc2nc(-c3ccncc3)cs2)c1 (stereo not drawn)	23.1µM	.	/	?	/	?
Cc1ccc(C)c(NC(=S)NCc2ccccc2)c1	?	.	5µM	?	3.2µM	.
CC(C)NC(=O)N1CCC2(CC1)CN(C(=O)Cc1cccc(O)c1)Cc1ccccc1O2	/	/	/	/	/	.[6.33 µM]
COc1ccc(NC(=O)CSC2=Nc3ccccc3C3=NC(CCC(=O)NCc4ccco4)C(=O)N23)cc1 (stereo not drawn)	12µM	/	/	12µM	/	.
Cc1cc(C)cc(OCC(=O)Nc2nc3c(s2)CC(C(C)(C)C)CC3)c1 (stereo not drawn)	23µM	/	/	18µM	/	?
CC(C)C[C@H]1CN([C@@H](Cc2ccccc2)CN2CCC[C@H]2CN2C(=O)C(=O)NC[C@@H]2Cc2ccc(O)cc2)C(=O)C(=O)N1CC1CCCCCC1	16.4µM	/	/	?	/	?
O=C(NNc1nc2ccccc2s1)c1ccc(F)cc1	.	?	1.3µM	.	0.56µM	.
Cn1c(CSCc2ccc(Cl)cc2)nnc1SCC(=O)Nc1nccs1	?	?	.	?	.	.
COc1cc(C(=O)Nc2ccc(N(C)C)cc2)cc(OC)c1OC	?	?	.	21µM	?	.
CC(C)(C)C(=O)Nc1ccc(Sc2ccc([N+](=O)[O-])cc2)cc1	7.3µM	?	?	8.2µM	?	.
CC(=O)Oc1ccc(OC(C)=O)c(SCCCCCN2CCOCC2)c1	3.7µM	.	?	?	?	?
Cc1cc(Cn2cc3c4c(cccc42)[C@H](CC(C)C)N[C@H](C(=O)NCc2ccccn2)C3)no1	/	/	/	/	/	.
O=C(OCCc1ccccc1)c1cccc([N+](=O)[O-])c1	/	/	/	/	/	.
CCOC(=O)CNC(=O)CSc1cn(CC(=O)N2CCCC2)c2ccccc12	/	/	/	/	/	.
O=c1c2c(-c3ccccc3)csc2ncn1/N=C/c1c2ccccc2cc2ccccc12	16µM	?	.	?	.	.
N#C/C(=C\c1ccc(O)c(O)c1)S(=O)(=O)c1ccccc1	.	.	/	.	.[0.365 µM]	3.16µM
CCNc1nc(NCC)nc(OCCOC(C)=O)n1	.	?	.	.	.	.
Nc1cc(N)c2c(c1)C(=O)c1ccccc1-2	?	/	/	.	/	.
O=C(c1cn(CCOc2ccccc2F)c2ccccc12)C1CCCCC1	16.4µM	/	/	?	/	.
CN1C(=O)COC[C@@H]1[C@H](O)c1ccc(NC(=O)C2CCC2)cc1	/	/	/	/	/	.
COc1ccc(-c2cnc([C@@H]3COCCN3Cc3cn(C)c4ccccc34)[nH]2)cc1	/	/	/	/	/	.
O=C(NC1CCCCC1)OCCN1CCN(Cc2ccccc2)CCC1=O	/	.	.	/	.	?
CN(C)/C=C1\Oc2ccc3ccccc3c2C1=O	.	?	.	.	.	5µM

Screens: PubChem, National Center for Advancing Translational Sciences (NCATS)
